Test results published in PubChem BioAssay.

Assay: resazurin metabolic signal in HepG2 cells – cell-based, resazurin fluorescence, 24 h, PK04 Diversity Set, profiling panel (AID 1172); also: test concentration not given here
Conditions: HepG2 viability, higher = more signal

| SMILES | z-score |
| --- | --- |
| COC(=O)[C@H](Cc1ccc(O)cc1)N[C@@H](/C=C/C1CC1)[C@H](O)Cc1ccccc1 | -0.752 |
| COc1ccc(CCNC(=O)[C@@H]2c3ccccc3C(=O)N(Cc3ccccc3OC)[C@H]2c2ccc(CO)cc2)cc1 | 0.851 |
| COc1ccc(C(=O)Nc2cccc(CN3C(=O)[C@]4(O[C@H](CC(=O)N5Cc6ccccc6C[C@H]5CO)[C@@H]([Si](C)(C)c5ccc(OC)cc5)[C@@H]4C)c4ccccc43)c2)cc1 | 0.256 |
| C=CCN1Cc2ccccc2[C@H]2OC(c3ccc(OCCCO)cc3)=N[C@@]2(CCS(=O)(=O)c2ccccc2)C1=O | -0.439 |
| C=CCOC(=O)[C@H]1[C@@H]2C(=O)O[C@@H](c3ccccc3)[C@@H](c3ccccc3)N2[C@@H](c2ccc(OCCOC(=O)[C@H]3C[C@H]4C(=O)N[C@@H](CC(C)C)C(=O)N4[C@H]3c3ccc(O)cc3)cc2)[C@]12C(=O)Nc1ccccc12 | 0.0682 |
| CC1CC/C=C\[C@H]2OC34C=CCN(Cn5nnc6ccccc65)C(=O)[C@H]3N(CCCCCCO)C(=O)[C@@H]4C2C(=O)O1 (some centres not stated) | 0.535 |
| [N-]=[N+]=Nc1ccccc1C[C@@]1(C(=O)NCc2ccccc2)N=C(c2ccc(OCCCO)cc2)O[C@@H]1c1ccccc1N=[N+]=[N-] | -0.664 |
| Cc1ccc(S[C@]2(C(=O)NCCCN(C)C)CC(=O)N(C3Cc4ccccc4C3)[C@@H]2c2ccc(CO)cc2I)cc1 | -0.595 |
| CC(C)N1C(=O)c2ccccc2[C@](C)(C(=O)NCC(F)(F)F)[C@@H]1c1ccc(CO)cc1 | -0.116 |
| CN(C)CCCC[C@@H]1NC(=O)[C@H]2C[C@@H](C(=O)O)[C@@H](c3ccc(O)cc3)N2C1=O | -0.401 |
| O=C1[C@@H]2[C@@H](CC(COc3ccccc3)=C([C@H](O)CCc3ccccc3)[C@@H]2CO)C(=O)N1Cc1ccccc1 | -1.38 |
| C=C(CCCC)/C(=C/C[C@H](OC(=O)c1ccncc1)c1ccccc1OCCO)c1cc(C(=O)OC)ccc1OC | -0.345 |
| CC(C)NC(=O)[C@@]1(C)c2ccccc2C(=O)N(Cc2ccccc2)[C@H]1c1ccc(CO)cc1 | 0.107 |
| COc1ccc(C#Cc2ccc3c(c2)[C@]2(C(=O)N3)[C@H](C(=O)O)[C@H]3C(=O)O[C@H](c4ccccc4)[C@H](c4ccccc4)N3[C@@H]2c2ccccc2OCCO)cc1 | -0.638 |
| CCCCCCc1nc(Cc2cc(OC)c(OC)c(OC)c2)cc2c1[Si](C(C)C)(C(C)C)O[C@H]2c1ccccc1 | 0.915 |
| O=C1C[C@@](C(=O)NCc2ccccc2)(c2ccc([N+](=O)[O-])cc2)[C@@H](c2ccc(CO)cc2)N1C1CCCCC1 | -0.563 |
| O=C(NCc1ccccc1)[C@@H]1c2ccccc2C(=O)N(Cc2cc(C(F)(F)F)cc(C(F)(F)F)c2)[C@H]1c1ccc(CO)cc1 | -0.527 |
| COc1ccc([Si](C)(C)[C@@H]2[C@@H](CC(=O)N(CCO)Cc3ccccc3)O[C@]3(C(=O)N(Cc4ccc(I)cc4)c4ccccc43)[C@H]2C)cc1 | -1.42 |
| COCCn1c(C(=O)N(C)C)cc2c1C[C@H]1CN(C(=O)c3ccccc3)[C@@](Cc3ccc(OC)cc3)(C(=O)OC)[C@@H]21 | -0.17 |
| O=C1C2C=CC(C(O)c3cccs3)N(Nc3ccc([N+](=O)[O-])cc3)C2C(=O)N1c1ccccc1 (configuration not stated) | 0.626 |
| O=C1O[C@@H](c2ccccc2)[C@@H](c2ccccc2)N2[C@@H](c3ccc(OCCO)cc3)[C@]3(C(=O)Nc4ccc(C#CC5(O)CCCCCC5)cc43)[C@@H](C(=O)Nc3nc4ccccc4s3)[C@H]12 | -0.369 |
| CC(C)[Si](C#CCCc1ccccc1)(O[C@H](c1ccccc1)c1cn(Cc2ccccc2)nn1)C(C)C | 1.5 |
| COCCOC(=O)N1C(=O)[C@@]2(c3cc(C#CC4(O)CCCCCC4)ccc31)[C@H](c1ccc(O)cc1)N1[C@H](c3ccccc3)[C@H](c3ccccc3)OC(=O)[C@H]1[C@@H]2C(=O)N1CCCCCCC1 | 0.0323 |
| CN1C(=O)C2C(C3CC3)C=C3CN(Cc4cccc(Cl)c4)[C@@H]([C@@H](O)Cc4ccccc4)C3C2C1=O (some centres not stated) | 0.313 |
| C=CCC(OC(C)=O)[C@@H]1[C@@H](N(Cc2ccc(-c3ccccc3)cc2)C(=O)c2cccc3ccccc23)c2cc(OCCCO)ccc2N1C(=O)Cc1ccc(OC)cc1 (some centres not stated) | -0.533 |
| O=C1NC(=O)C2C1C=CC(C(O)c1ccc([N+](=O)[O-])cc1)N2Nc1ccccn1 (configuration not stated) | -0.731 |
| CCCCC(O)C1C=CC2C(=O)N(c3ccccc3)C(=O)C2N1Nc1ccccc1 (configuration not stated) | 0.281 |
